Experiment [1] in a line: APR_HepG2_NuclearSize_72hr: Apredica 72-hour HepG2 Assay for Nuclear Size (AID 2282925). As to conditions: high-content imaging, actives raise or lower the signal. The essentials: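 HepG2 cells were exposed to compounds at ten concentrations from 0.39 to 200 uM (duplicate, 0.5% DMSO final) for 72 hr. After fixation in 3.7% formaldehyde, nuclei were stained with Hoechst 33342 (2 ug/mL) and imaged at 20x.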

Experiment [2] in a line: ATG_CRE_CIS: Attagene CIS-FACTORIAL HepG2 Assay for human cAMP Responsive Element (CRE) binding protein 3 (AID 2282926). As to conditions: HepG2 CRE cis-reporter, Attagene multiplexed mRNA; actives raise or lower the signal. The essentials:
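HepG2 cells transiently transfected with cis-element-driven multiple reporter transcription units; CRE reporter mRNA measured 24 h after dosing by RT-PCR, 6-FAM labelling, HpaI digestion and capillary electrophoresis. Bidirectional fit versus DMSO baseline.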

For experiment [3], the target named is CCAAT/enhancer-binding protein beta (Homo sapiens) (UniProt P17676). Put plainly: ATG_C_EBP_CIS: Attagene CIS-FACTORIAL HepG2 Assay for human CCAAT/Enhancer Binding Protein (C/EBP) beta (AID 2282927). As to conditions: HepG2 Attagene cis-factorial transcription factor reporter; actives raise or lower the signal. The essentials: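 RT-PCR/capillary electrophoresis fluorescence of reporter mRNA, 24 h post-dose, in HepG2 cells carrying transfected cis-promoter reporter units. Bidirectional curve fitting against DMSO baseline captures gain or loss of signal.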
Chain of CCAAT/enhancer-binding protein beta (Homo sapiens) (P17676 whole entry, looked up): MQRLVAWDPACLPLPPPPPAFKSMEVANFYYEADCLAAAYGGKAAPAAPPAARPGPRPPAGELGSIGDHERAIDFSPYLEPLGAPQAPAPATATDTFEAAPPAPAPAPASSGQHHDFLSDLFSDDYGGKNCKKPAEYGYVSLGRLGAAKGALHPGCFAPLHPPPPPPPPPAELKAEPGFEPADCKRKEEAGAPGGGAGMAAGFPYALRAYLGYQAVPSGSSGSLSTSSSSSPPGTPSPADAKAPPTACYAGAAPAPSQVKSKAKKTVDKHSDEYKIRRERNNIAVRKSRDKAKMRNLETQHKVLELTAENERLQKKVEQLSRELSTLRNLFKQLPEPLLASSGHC

Experiment [4] is described as follows: ATG_CMV_CIS: Attagene CIS-FACTORIAL HepG2 Assay for human CMV (Internal Marker) (AID 2282928).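 Further: endpoint acts as a background internal control marker rather than a target.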 Particulars: HepG2 CMV promoter reporter, transcription factor profiling; actives raise or lower the signal. The essentials:
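CMV internal-marker background readout in transiently transfected HepG2 cells bearing cis-regulated reporter units. Reporter mRNA is measured 24 h after dosing by RT-PCR and capillary electrophoresis, with bidirectional fitting against DMSO.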

Experiment [5] is described as follows: ATG_DR4_LXR_CIS: Attagene CIS-FACTORIAL HepG2 Assay for human Liver X Receptor (LXR), DR4 submotif (AID 2282929). Particulars: HepG2 Attagene DR4 cis-reporter, mRNA transcription; actives raise or lower the signal. The essentials:
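Cells were transfected with multiple reporter transcription units, exposed to chemicals for 24 hours, then lysed for RNA. Reporter mRNA induction was measured by RT-PCR with capillary electrophoresis detection and fitted in both directions relative to DMSO.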

Experiment [6] concerns the target Aryl hydrocarbon receptor (Homo sapiens) (UniProt P35869). Put plainly: ATG_Ahr_CIS: Attagene CIS-FACTORIAL HepG2 Assay for human Aryl Hydrocarbon Receptor (Ahr) (AID 2282930). Particulars: HepG2 AhR cis-factorial reporter transcription; actives raise or lower the signal. The essentials:
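HepG2 cells transiently transfected with cis-element-driven multiplexed reporter transcription units; endogenous transcription factor activity measured as reporter mRNA 24 h after dosing. RT-PCR, 6-FAM labelling, HpaI digestion, capillary electrophoresis; bidirectional fitting versus DMSO baseline.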

The nature of experiment [7]: ATG_AP_1_CIS: Attagene CIS-FACTORIAL HepG2 Assay for human Activator Protein 1 (AP-1) (AID 2282931). As to conditions: HepG2 Attagene cis-factorial AP-1 reporter mRNA; actives raise or lower the signal. The essentials: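 Endogenous transcription-factor activity in human HepG2 liver cells is read through a cis-promoter reporter transcript, sampled 24 h after dosing. Detection uses RT-PCR with capillary electrophoresis; values come from bidirectional fitting relative to DMSO.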

A short description of experiment [8]: ATG_AP_2_CIS: Attagene CIS-FACTORIAL HepG2 Assay for human Activator Protein 2 (AP-2) (AID 2282932). Particulars: HepG2 AP-2 cis-reporter, Attagene transcription factor profiling; actives raise or lower the signal. The essentials: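 HepG2 cells were transiently transfected with multiple cis-promoter reporter transcription units and dosed for 24 h. Reporter mRNA was measured by RT-PCR with capillary electrophoresis fluorescence; bidirectional fits relative to DMSO baseline.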

Experiment [9] is described as follows: ATG_BRE_CIS: Attagene CIS-FACTORIAL HepG2 Assay for human Bone Morphogenetic Protein (BMP) Response Element (BRE) (AID 2282933). Particulars: HepG2 BMP response element reporter, Attagene transcription factor profiling; actives raise or lower the signal. The essentials:
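After a 24 h chemical treatment, transiently transfected HepG2 cells were lysed for RNA; reporter transcripts were quantified by fluorescent RT-PCR and capillary electrophoresis, normalised to DMSO.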

Experiment [10] concerns the target Transcription factor E2F1 (Homo sapiens) (UniProt Q01094). Put plainly: ATG_E2F_CIS: Attagene CIS-FACTORIAL HepG2 Assay for human E2F Transcription Factor 1 (AID 2282935). Particulars: HepG2 Attagene cis-reporter, E2F reporter RNA transcripts; actives raise or lower the signal. The essentials: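 HepG2 cells transiently transfected with multiplexed cis-element reporter units, dosed for 24 h. Reporter mRNA measured by RT-PCR, 6-FAM primer-extension labeling, HpaI digestion and capillary electrophoresis; bidirectional fit versus DMSO baseline.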

A short description of experiment [11]: ATG_E_Box_CIS: Attagene CIS-FACTORIAL HepG2 Assay for human Enhancer Box (E-box) (AID 2282936). As to conditions: HepG2 E-box cis-reporter transcription, actives raise or lower the signal. The essentials: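 HepG2 cells transiently transfected with multiplexed cis-element reporter units sensing endogenous transcription factor activity; 24 h compound exposure. Reporter mRNA measured by RT-PCR, 6-FAM primer extension, HpaI digestion and capillary electrophoresis; bidirectional fit versus DMSO.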

Experiment [12] can be described thus: ATG_M_61_CIS: Attagene CIS-FACTORIAL HepG2 Assay for M61 Transcription Factor (Internal Marker) (AID 2282937). Particulars: HepG2 Attagene CIS-FACTORIAL M61 internal marker reporter; actives raise or lower the signal. The essentials: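 Cells were transfected with reporter units under cis-regulatory promoters, treated with chemicals for 24 h, then lysed for RNA. Reporter transcripts were quantified by RT-PCR and capillary electrophoresis, and activity was fitted bidirectionally against DMSO.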

The nature of experiment [13]: ATG_EGR_CIS: Attagene CIS-FACTORIAL HepG2 Assay for human Early Growth Response 1 (EGR1) (AID 2282938). As to conditions: HepG2 Attagene CIS-FACTORIAL EGR reporter mRNA; actives raise or lower the signal. The essentials: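 Endogenous TF activity in HepG2 liver cells was gauged through cis-promoter reporter constructs transiently transfected. After 24 h dosing, reporter mRNA was quantified by RT-PCR and capillary electrophoresis, and curves fitted in both directions versus DMSO.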

Experiment [14] is described as follows: ATG_M_19_CIS: Attagene CIS-FACTORIAL HepG2 Assay for M19 Transcription Factor (Internal Marker) (AID 2282939). Particulars: HepG2 Attagene CIS-FACTORIAL M19 internal marker reporter; actives raise or lower the signal. The essentials:
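In this multiplexed cell assay, transiently transfected HepG2 reporter units report endogenous transcription-factor activity; after 24 hours of treatment, labelled reporter cDNA fragments are quantified by capillary electrophoresis and fitted bidirectionally against DMSO.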

Experiment [15] in a line: ATG_ERE_CIS: Attagene CIS-FACTORIAL HepG2 Assay for Estrogen Response Element (ERE) (AID 2282940). As to conditions: HepG2 ERE cis-reporter, Attagene RNA transcript; actives raise or lower the signal. The essentials:
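Measuring endogenous transcription factor output, the assay doses transfected HepG2 cells for 24 hours and quantifies reporter transcripts by fluorescent RT-PCR and capillary electrophoresis, with DMSO as baseline.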

The nature of experiment [16]: ATG_Ets_CIS: Attagene CIS-FACTORIAL HepG2 Assay for human Erythroblast Transformation Specific (ETS) (AID 2282941). As to conditions: HepG2 ETS cis-reporter transcription, actives raise or lower the signal. The essentials: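 HepG2 cells transfected with multiple cis-regulated reporter units measuring endogenous ETS-driven transcription, 24 h after dosing. Reporter mRNA quantified by RT-PCR with capillary electrophoresis; bidirectional fit relative to DMSO.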

For experiment [17], the target named is Hepatocyte nuclear factor 3-beta (Homo sapiens) (UniProt Q9Y261). The experiment can be described thus: ATG_FoxA2_CIS: Attagene CIS-FACTORIAL HepG2 Assay for human Forkhead box A2 (FOXA2) (AID 2282942). Particulars: HepG2 cis-reporter transcription factor activity, 24 h; actives raise or lower the signal. The essentials: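 Endogenous transcription factor activity was read in HepG2 cells carrying transiently transfected cis-promoter reporter units. After 24 h dosing, reporter mRNA was quantified by RT-PCR and capillary electrophoresis, and values fitted bidirectionally versus DMSO.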
Chain of Hepatocyte nuclear factor 3-beta (Homo sapiens) (Q9Y261 whole entry, looked up): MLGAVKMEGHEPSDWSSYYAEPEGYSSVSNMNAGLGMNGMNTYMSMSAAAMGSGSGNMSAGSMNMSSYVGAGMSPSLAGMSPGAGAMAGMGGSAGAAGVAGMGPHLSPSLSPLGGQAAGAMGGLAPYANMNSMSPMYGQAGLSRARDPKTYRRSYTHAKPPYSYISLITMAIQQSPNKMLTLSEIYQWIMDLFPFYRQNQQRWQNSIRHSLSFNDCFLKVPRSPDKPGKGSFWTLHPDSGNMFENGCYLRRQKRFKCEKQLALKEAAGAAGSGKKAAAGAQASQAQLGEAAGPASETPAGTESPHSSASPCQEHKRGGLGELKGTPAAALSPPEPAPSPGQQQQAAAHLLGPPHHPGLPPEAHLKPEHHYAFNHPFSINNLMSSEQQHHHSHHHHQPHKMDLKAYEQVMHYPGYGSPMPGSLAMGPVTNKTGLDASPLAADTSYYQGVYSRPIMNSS

Experiment [18] in a line: ATG_GATA_CIS: Attagene CIS-FACTORIAL HepG2 Assay for human GATA Binding Protein (AID 2282944). Particulars: HepG2 GATA cis-element reporter, Attagene multiplex mRNA; actives raise or lower the signal. The essentials: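 Measures endogenous transcription factor-driven reporter mRNA in HepG2 cells transiently carrying cis-regulated constructs. 24 h dosing; RNA via oligo(dT) reverse transcription, PCR, HpaI digestion, capillary electrophoresis; fitted relative to DMSO.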

The target in experiment [19] is Retinoic acid receptor alpha (Homo sapiens) (UniProt P10276). The experiment can be described thus: ATG_DR5_RAR_CIS: Attagene CIS-FACTORIAL HepG2 Assay for human Retinoic Acid Receptor Alpha (RARE), DR5 submotif (AID 2282934).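 On AC50: reporter responds to endogenous RAR alpha beta and gamma in HepG2 not RARA alone.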 As to conditions: HepG2 Attagene cis-factorial RARE DR5 reporter, mRNA; actives raise or lower the signal. The essentials:
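HepG2 cells transiently transfected with multiplexed reporter units under cis (DR5 RARE) promoters, so endogenous transcription factor activity is measured. After 24 h compound exposure, reporter mRNA is quantified by RT-PCR with fluorescent labelling and capillary electrophoresis; bidirectional fitting versus DMSO.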

Experiment [20] can be described thus: ATG_FoxO_CIS: Attagene CIS-FACTORIAL HepG2 Assay for human Forkhead box O (FoxO) (AID 2282943). As to conditions: HepG2 Attagene cis-reporter, FoxO element, mRNA; actives raise or lower the signal. The essentials:
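HepG2 cells transiently transfected with cis-promoter-driven multiple reporter transcription units; 24 h after chemical dosing, reporter mRNA quantified by RT-PCR, fluorescent primer extension, HpaI digestion and capillary electrophoresis. Bidirectional fitting versus DMSO baseline.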

Where “and” joins values, the source holds several entries; their conditions need not be identical. Identical values can stand only once. A structure can be active in one record and inactive in another. Calls of active or inactive are those of the source. How the source made its calls: active means hit-call score of the fitted dose curve at least 0.9, where 1 is the maximum; inactive means score below 0.9.

The AC50 is the concentration giving half of the maximal activity seen.

Chain of Aryl hydrocarbon receptor (Homo sapiens) (P35869 whole entry, looked up): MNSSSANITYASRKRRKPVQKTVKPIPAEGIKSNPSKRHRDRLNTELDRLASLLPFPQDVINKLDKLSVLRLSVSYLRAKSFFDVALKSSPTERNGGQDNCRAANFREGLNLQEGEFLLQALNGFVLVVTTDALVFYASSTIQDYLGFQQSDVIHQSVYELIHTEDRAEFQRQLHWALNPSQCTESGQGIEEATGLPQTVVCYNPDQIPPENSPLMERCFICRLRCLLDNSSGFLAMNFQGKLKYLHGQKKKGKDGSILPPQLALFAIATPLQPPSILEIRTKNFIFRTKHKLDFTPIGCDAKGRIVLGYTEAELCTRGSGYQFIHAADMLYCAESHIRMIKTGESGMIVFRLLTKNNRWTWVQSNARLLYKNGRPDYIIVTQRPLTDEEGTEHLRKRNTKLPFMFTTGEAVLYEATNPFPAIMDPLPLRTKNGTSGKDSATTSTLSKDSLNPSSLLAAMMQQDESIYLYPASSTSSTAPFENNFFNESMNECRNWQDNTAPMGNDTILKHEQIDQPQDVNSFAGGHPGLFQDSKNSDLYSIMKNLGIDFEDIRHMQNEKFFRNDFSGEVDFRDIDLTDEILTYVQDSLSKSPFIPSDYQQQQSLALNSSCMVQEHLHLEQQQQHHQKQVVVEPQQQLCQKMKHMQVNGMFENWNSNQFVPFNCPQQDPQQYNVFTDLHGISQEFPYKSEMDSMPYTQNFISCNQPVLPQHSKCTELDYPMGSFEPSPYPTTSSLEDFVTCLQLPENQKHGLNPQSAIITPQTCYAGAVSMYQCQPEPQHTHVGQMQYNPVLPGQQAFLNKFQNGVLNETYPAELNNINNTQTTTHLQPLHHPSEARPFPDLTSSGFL
Chain of Transcription factor E2F1 (Homo sapiens) (Q01094 whole entry, looked up): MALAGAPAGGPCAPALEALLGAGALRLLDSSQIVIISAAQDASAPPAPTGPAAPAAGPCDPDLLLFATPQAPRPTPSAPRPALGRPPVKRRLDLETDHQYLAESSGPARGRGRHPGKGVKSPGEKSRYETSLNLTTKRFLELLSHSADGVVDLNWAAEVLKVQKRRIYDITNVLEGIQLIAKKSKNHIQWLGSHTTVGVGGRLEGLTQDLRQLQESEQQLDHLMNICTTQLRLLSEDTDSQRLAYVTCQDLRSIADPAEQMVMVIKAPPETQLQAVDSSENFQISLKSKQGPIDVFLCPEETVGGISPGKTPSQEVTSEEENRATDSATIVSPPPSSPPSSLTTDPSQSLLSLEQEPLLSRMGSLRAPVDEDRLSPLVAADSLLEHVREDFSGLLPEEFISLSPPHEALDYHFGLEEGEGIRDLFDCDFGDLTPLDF
Chain of Retinoic acid receptor alpha (Homo sapiens) (P10276 whole entry, looked up): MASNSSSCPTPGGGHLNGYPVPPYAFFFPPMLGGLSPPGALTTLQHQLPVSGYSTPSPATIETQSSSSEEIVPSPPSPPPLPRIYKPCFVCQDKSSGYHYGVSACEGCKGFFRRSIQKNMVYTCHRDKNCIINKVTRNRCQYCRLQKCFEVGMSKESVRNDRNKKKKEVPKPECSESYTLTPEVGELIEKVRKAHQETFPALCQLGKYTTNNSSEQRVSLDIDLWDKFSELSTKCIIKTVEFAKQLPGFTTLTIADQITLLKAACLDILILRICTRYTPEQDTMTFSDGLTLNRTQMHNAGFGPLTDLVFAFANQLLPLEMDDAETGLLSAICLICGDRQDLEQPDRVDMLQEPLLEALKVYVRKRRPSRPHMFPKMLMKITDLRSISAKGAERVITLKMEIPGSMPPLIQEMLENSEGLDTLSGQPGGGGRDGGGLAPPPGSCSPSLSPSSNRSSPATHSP

For the compound `CCOC(=O)CC(SP(=S)(OC)OC)C(=O)OCC` (configuration not stated), the compound was classed as inactive in [1], in experiment [2], in experiment [3], in experiment [4], in experiment [5] and in experiment [6]. Moreover, the compound was classed as inactive in experiment [7], in experiment [8], in experiment [10], in experiment [11], in [12] and in experiment [13]. Besides, the compound was called inactive in experiment [14], in [16], in [17] and in experiment [18]. The concentration at half-maximal activity (AC50) in experiment [2] was 26.6 µM (active); in [7] it was 41.2 µM (active); in [9] it was 69.2 µM (active) and 28.1 µM (active); in [13], 100 µM (active); in experiment [15], 100 µM (active) and 27 µM (active).

As to `COC(=O)N(OC)c1ccccc1COc1ccn(-c2ccc(Cl)cc2)n1`, the result in [1], in [6], in experiment [7], in experiment [8], in [10] and in [11] was inactive. In addition, the compound was called inactive in experiment [12], in [13], in experiment [14], in [15], in experiment [17] and in experiment [20]. In addition, the compound was called inactive in experiment [18]. Further, the AC50 in experiment [2] is 0.532 µM (active); in experiment [3] it was 401 nM (active); in experiment [4] it was 0.457 µM (active); in experiment [5] it was 2.77 µM (active); in experiment [9] it was 743 nM (active); in [19], 0.64 µM (active). For the same compound, the half-maximal activity concentration (AC50) in experiment [16] was 1.47 µM (active).

As for `COc1ccc(C(c2ccc(OC)cc2)C(Cl)(Cl)Cl)cc1`, the outcome in [1], in experiment [2], in experiment [3], in [4], in experiment [5] and in experiment [6] was inactive. Further, the compound was classed as inactive in experiment [8], in experiment [9], in [19], in [10], in experiment [11] and in [12]. In addition, the compound was called inactive in experiment [13], in experiment [14], in experiment [15], in [16], in experiment [17] and in experiment [18]. The AC50 is 15.2 µM (active) in experiment [6]; 29.7 µM (active) and 15.5 µM (active) in experiment [9]; 19.7 µM (active) in [19]; 27 µM (active) and 5.64 µM (active) in experiment [11]; 5.09 µM (active) [middle of 4 runs] in [15].

As for `CCCCNC(=O)n1c(NC(=O)OC)nc2ccccc21`, the result in experiment [1], in experiment [2], in [3], in experiment [4], in experiment [5] and in experiment [6] was inactive. Besides, the compound was called inactive in experiment [7], in experiment [8], in experiment [9], in experiment [19], in experiment [10] and in [11]. For the same compound, the result in experiment [12], in [13], in experiment [14], in [15], in experiment [16] and in experiment [17] was inactive. Besides, in [18], the outcome was inactive.

Regarding `CON(C)C(=O)Nc1ccc(Cl)c(Cl)c1`, the result in [1], in [2], in experiment [3], in experiment [4], in experiment [5] and in experiment [8] was inactive. Moreover, the compound was classed as inactive in [9], in experiment [19], in experiment [10], in [11], in experiment [12] and in experiment [13]. In addition, the compound was called inactive in [14], in experiment [15], in [16], in [17] and in experiment [18]. Besides, the half-maximal activity concentration (AC50) in experiment [4] was 55.6 µM (active); in experiment [6], 27.4 µM (active) [middle of 4 runs].

These data come from PubChem BioAssay (EPA / NIEHS).
